A short description of experiment [1]: NCI Yeast Anticancer Drug Screen. Data for the rad50 strain (AID 155).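 Note: 0% = growth of vehicle-only cultures of the same strain.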 To be noted: S. cerevisiae rad50 strain growth inhibition, stronger effect = higher value. The gist of the method: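 Relative growth inhibition (compound vs vehicle) was measured in yeast with a defined repair-gene alteration.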
The nature of experiment [2]: NCI Yeast Anticancer Drug Screen. Data for the mec2-1 strain (AID 157). The following applies: S. cerevisiae mec2-1 strain, stronger effect = higher value. In short, it runs like this: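 Yeast mec2-1 mutant treated with compound. Readout: growth inhibition vs vehicle controls.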
The nature of experiment [3]: NCI Yeast Anticancer Drug Screen. Data for the sgs1 mgt1 strain (AID 161).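 Note: 0% = growth of cultures given vehicle only.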 The following applies: S. cerevisiae sgs1 mgt1 strain, stronger effect = higher value. In short, it runs like this:
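Inhibition of yeast growth, normalised to vehicle-treated controls, is reported for a strain bearing genetic alterations in DNA damage repair.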

Experiment [4] is described as follows: NCI Yeast Anticancer Drug Screen. Data for the cln2 rad14 strain (AID 165).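 Note: 0% = growth equal to vehicle treated cultures.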 The following applies: S. cerevisiae cln2 rad14 strain, stronger effect = higher value. The gist of the method:
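cln2 rad14 yeast strain; compound exposure; growth inhibition read vs vehicle controls.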

A short description of experiment [5]: NCI Yeast Anticancer Drug Screen. Data for the bub3 strain (AID 167). To be noted: S. cerevisiae bub3 mutant strain, stronger effect = higher value. In short, it runs like this:
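Screening used yeast with an engineered genetic alteration affecting cell cycle control. Compound-exposed cultures were compared with vehicle cultures, and reduced growth was taken as inhibition.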

A short description of experiment [6]: NCI Yeast Anticancer Drug Screen. Data for the mlh1 rad18 strain (AID 175). The following applies: S. cerevisiae mlh1 rad18 strain growth inhibition, stronger effect = higher value. In short, it runs like this: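 Yeast w/ defined DNA-repair lesions; compound exposure; growth vs vehicle controls → % inhibition.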
Setting [7] is: at 5.0 µM (retest, dose inferred, filed as 0.5).
The mark [8] stands for this setting: at 50.0 µM (retest, dose inferred, filed as 5.0).

Compounds without any hit were thinned out: in the full panel of roughly 79,000, 15% have a hit. Unmarked numbers belong to inactive results. Calls of active or inactive are those of the source. Cut-off read from the data, not from the text of the source: active = growth inhibition above about 70%; inactive = the rest.

Take `O=C1CCSC(=S)N1c1ccccc1C(F)(F)F`: the growth inhibition in experiment [1] (setting [7]) is 7%; in experiment [1] (setting [8]), 99% (active); in experiment [1] (at 50.0 µM), 99.1% (active); in experiment [2] (setting [7]), 4%; in experiment [2] (setting [8]), 99% (active); in experiment [2] (at 50.0 µM), 99.5% (active). In addition, the growth inhibition is 9% in experiment [3] (setting [7]); 99% (active) in experiment [3] (setting [8]); 99.5% (active) in experiment [3] (at 50.0 µM); 7% in experiment [4] (setting [7]); 98% (active) in experiment [4] (setting [8]); 98.6% (active) in experiment [4] (at 50.0 µM). The growth inhibition in experiment [5] (setting [7]) is 0%; in experiment [5] (setting [8]), 99% (active); in experiment [5] (at 50.0 µM) it was 99.2% (active); in experiment [6] (setting [7]) it was 1%; in experiment [6] (setting [8]), 99% (active); in experiment [6] (at 50.0 µM) it was 99.3% (active).
On to `Nc1ncnc2c1ncn2C1OCC(O)C1O` (configuration not stated), for which the growth inhibition in experiment [1] (setting [7]) was 24%; in experiment [1] (setting [8]), 66%; in experiment [1] (at 50.0 µM) it was 81.6% (active); in experiment [2] (setting [7]) it was 33%; in experiment [2] (setting [8]) it was 68%; in experiment [2] (at 50.0 µM), 78.2% (active). In addition, the growth inhibition is 20% in experiment [3] (setting [7]); 74% (active) in experiment [3] (setting [8]); 72.9% (active) in experiment [3] (at 50.0 µM); 29% in experiment [4] (setting [7]); 58% in experiment [4] (setting [8]); 64.5% in experiment [4] (at 50.0 µM). In addition, the growth inhibition in experiment [5] (setting [7]) was 20%; in experiment [5] (setting [8]), 82% (active); in experiment [5] (at 50.0 µM) it was 82.7% (active); in experiment [6] (setting [7]), 21%; in experiment [6] (setting [8]) it was 86% (active); in experiment [6] (at 50.0 µM), 82.2% (active).
`CCCCCCCCCCCC(=O)OCCN(CC)CC`: the growth inhibition in experiment [1] (setting [7]) is 3%; in experiment [1] (setting [8]), 99% (active); in experiment [1] (at 50.0 µM), 95.8% (active); in experiment [2] (setting [7]), -1%; in experiment [2] (setting [8]), 99% (active); in experiment [2] (at 50.0 µM), 98.6% (active). For the same compound, the growth inhibition in experiment [3] (setting [7]) is 4%; in experiment [3] (setting [8]) it was 99% (active); in experiment [3] (at 50.0 µM), 65.5%; in experiment [4] (setting [7]), 0%; in experiment [4] (setting [8]) it was 99% (active); in experiment [4] (at 50.0 µM) it was 97.9% (active). The growth inhibition in experiment [5] (setting [7]) is -3%; in experiment [5] (setting [8]) it was 98% (active); in experiment [5] (at 50.0 µM) it was 93.2% (active); in experiment [6] (setting [7]) it was -2%; in experiment [6] (setting [8]) it was 99% (active); in experiment [6] (at 50.0 µM), 98% (active).
In the case of `O=c1cc(-c2ccccc2)oc2ccc(-c3ccc4oc(-c5ccccc5)cc(=O)c4c3)cc12`, the growth inhibition in experiment [1] (setting [7]) is 8%; in experiment [1] (setting [8]), 40%; in experiment [1] (at 50.0 µM), 37.3%; in experiment [2] (setting [7]) it was 7%; in experiment [2] (setting [8]), 16%; in experiment [2] (at 50.0 µM), 40.6%. Further, the growth inhibition in experiment [3] (setting [7]) was -10%; in experiment [3] (setting [8]) it was 82% (active); in experiment [3] (at 50.0 µM) it was 31.7%; in experiment [4] (setting [7]), -1%; in experiment [4] (setting [8]) it was 39%; in experiment [4] (at 50.0 µM) it was 28.4%. For the same compound, the growth inhibition in experiment [5] (setting [7]) was 5%; in experiment [5] (setting [8]), 89% (active); in experiment [5] (at 50.0 µM) it was 59%; in experiment [6] (setting [7]) it was 13%; in experiment [6] (setting [8]), 25%; in experiment [6] (at 50.0 µM) it was 87.8% (active).
On to `CCOC(=O)c1c(NC(=O)CBr)sc(C)c1C`, for which the growth inhibition in experiment [1] (setting [7]) is 8%; in experiment [1] (setting [8]), 48%; in experiment [1] (at 50.0 µM), 21.2%; in experiment [2] (setting [7]), -3%; in experiment [2] (setting [8]), 64%; in experiment [2] (at 50.0 µM), 7.8%. The growth inhibition was 10% in experiment [3] (setting [7]); 74% (active) in experiment [3] (setting [8]); 32.9% in experiment [3] (at 50.0 µM); 0% in experiment [4] (setting [7]); 18% in experiment [4] (setting [8]); -28.4% in experiment [4] (at 50.0 µM). Besides, the growth inhibition was 5% in experiment [5] (setting [7]); 65% in experiment [5] (setting [8]); 38.1% in experiment [5] (at 50.0 µM); 7% in experiment [6] (setting [7]); 69% in experiment [6] (setting [8]); 21.8% in experiment [6] (at 50.0 µM).
For the compound `Cc1ccc(NC(=S)SCc2ccc(Cl)cc2)cc1Cl`, the growth inhibition in experiment [1] (setting [7]) is 33%; in experiment [1] (setting [8]) it was 97% (active); in experiment [1] (at 50.0 µM), 90.5% (active); in experiment [2] (setting [7]) it was 19%; in experiment [2] (setting [8]) it was 98% (active); in experiment [2] (at 50.0 µM), 92.3% (active). For the same compound, the growth inhibition in experiment [3] (setting [7]) is 44%; in experiment [3] (setting [8]), 99% (active); in experiment [3] (at 50.0 µM), 92.2% (active); in experiment [4] (setting [7]), 40%; in experiment [4] (setting [8]), 98% (active); in experiment [4] (at 50.0 µM), 89.8% (active). The growth inhibition was 55% in experiment [5] (setting [7]); 99% (active) in experiment [5] (setting [8]); 91.9% (active) in experiment [5] (at 50.0 µM); 23% in experiment [6] (setting [7]); 97% (active) in experiment [6] (setting [8]); 91% (active) in experiment [6] (at 50.0 µM).
As for `Oc1ccccc1/C=N\N=C\c1ccccc1O`, the growth inhibition is 5% in experiment [1] (setting [7]); -22% in experiment [1] (setting [8]); 8.75% in experiment [1] (at 50.0 µM); -10% in experiment [2] (setting [7]); -3% in experiment [2] (setting [8]); 3.5% in experiment [2] (at 50.0 µM). The growth inhibition was 4% in experiment [3] (setting [7]); 4% in experiment [3] (setting [8]); -10.8% in experiment [3] (at 50.0 µM); 7% in experiment [4] (setting [7]); -3% in experiment [4] (setting [8]); 37.2% in experiment [4] (at 50.0 µM). The growth inhibition in experiment [5] (setting [7]) is -70%; in experiment [5] (setting [8]), 6%; in experiment [5] (at 50.0 µM), 0.8%; in experiment [6] (setting [7]) it was 2%; in experiment [6] (setting [8]) it was 0%; in experiment [6] (at 50.0 µM), 13.2%.
Take `CC(C)(C)c1ccc2c(c1)CNCCNCc1cc(C(C)(C)C)ccc1OCC1(CO2)COc2ccc(C(C)(C)C)cc2CNCCNCc2cc(C(C)(C)C)ccc2OC1`: the growth inhibition was 99% (active) in experiment [1] (setting [7]); 92% (active) in experiment [1] (setting [8]); 89% (active) in experiment [1] (at 50.0 µM); 99% (active) in experiment [2] (setting [7]); 94% (active) in experiment [2] (setting [8]); 90% (active) in experiment [2] (at 50.0 µM). Also, the growth inhibition in experiment [3] (setting [7]) was 99% (active); in experiment [3] (setting [8]) it was 92% (active); in experiment [3] (at 50.0 µM) it was 92.2% (active); in experiment [4] (setting [7]), 99% (active); in experiment [4] (setting [8]), 92% (active); in experiment [4] (at 50.0 µM), 89.5% (active). Moreover, the growth inhibition in experiment [5] (setting [7]) is 98% (active); in experiment [5] (setting [8]), 91% (active); in experiment [5] (at 50.0 µM), 89% (active); in experiment [6] (setting [7]), 98% (active); in experiment [6] (setting [8]), 92% (active); in experiment [6] (at 50.0 µM), 88.2% (active).
Consider `O=C1C(Br)=C(Br)C(=O)c2ccccc21`, for which the growth inhibition in experiment [1] (setting [7]) is 100% (active); in experiment [1] (setting [8]), 95% (active); in experiment [1] (at 50.0 µM), 92.5% (active); in experiment [2] (setting [7]), 100% (active); in experiment [2] (setting [8]), 96% (active); in experiment [2] (at 50.0 µM) it was 94.2% (active). Besides, the growth inhibition in experiment [3] (setting [7]) is 100% (active); in experiment [3] (setting [8]), 95% (active); in experiment [3] (at 50.0 µM), 94.5% (active); in experiment [4] (setting [7]) it was 100% (active); in experiment [4] (setting [8]) it was 95% (active); in experiment [4] (at 50.0 µM) it was 90.9% (active). Moreover, the growth inhibition is 100% (active) in experiment [5] (setting [7]); 98% (active) in experiment [5] (setting [8]); 96.7% (active) in experiment [5] (at 50.0 µM); 99% (active) in experiment [6] (setting [7]); 91% (active) in experiment [6] (setting [8]); 89.9% (active) in experiment [6] (at 50.0 µM).
